Assay results from PubChem BioAssay (NCI).
The panel holds about 83,000 compounds, 20% with a hit somewhere; the sample as a whole holds those more often.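 Compound tested at a single concentration for 48 hours in 96-well plates; a percent growth value below 10 was scored as active.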 Unmarked numbers belong to inactive results. Active and inactive are the calls of the source.

System: SF-539 CNS
Assay: NCI-60 one-dose screen, 48 h (100 = growth as untreated, 0 = no growth, -100 = all killed)
Conditions: 10 µM unless noted

SMILES	growth
COc1ccc(CNc2c3ccccc3nc3ccccc23)cc1OC	15.4%
COc1ccc(-c2csc(NC(=O)CSc3nc(C)cc(=O)[nH]3)n2)cc1	101%
O=C(CNc1ncco1)Nc1ccc(S(=O)(=O)c2ccc(NC(=O)CNc3ncco3)cc2)cc1	-15.4% (active)
Cc1c2cnccc2c(C)c2c1c1cc(C(=O)O)ccc1n2C	-24.5% (active)
COc1ccc(-c2cn(Cc3ccc4c(Br)cc(Br)c(O)c4n3)nn2)cc1	101%
COC(=O)c1c(C(=O)OC)c2ccc3c4ncccc4ccc3n2c1C(=O)c1ccc(C)cc1	97.6%
O=[N+]([O-])c1ccc(N/N=C\c2cc(Cl)ccc2O)nc1	29.8%
COc1ccc(C(=O)/C=C/c2ccc(C)cc2)cc1S(N)(=O)=O	25%
CN1CCN(CC(=O)N(C)c2ccc(N=C(c3ccccc3)c3c(O)[nH]c4ccc([N+](=O)[O-])cc34)cc2)CC1	36.1%
C=CC(=O)NCc1cccc(Nc2ncc(Br)c(NCCCNC(=O)C3CCC3)n2)c1	-68% (active)
Nc1nc(N)c2c(n1)NC(c1cccc(Nc3ccnc4cc(C(F)(F)F)ccc34)c1)CC(c1ccc(Cl)cc1)=N2 (stereo unspecified)	80.8%
C=C(C[n+]1ccccc1)[C@@H]1CC[C@]2(C(=O)OC)CC[C@]3(C)[C@H](CC[C@@H]4[C@@]5(C)CCC(=O)C(C)(C)[C@@H]5CC[C@]43C)[C@@H]12	93.7%

System: UACC-257 melanoma
Assay: as above
Conditions: 10 µM unless noted

SMILES	growth
CO[C@H]1CC(c2ccc[nH]2)=N[C@]12O[C@@H](C)C[C@@H]1CCCCCCCc3ccc([nH]3)[C@H]12	13.2%
COc1ccc2c(O)cc3c(c2c1)[C@H](CCl)CN3C(=O)c1cc2cc(NC(=O)CCN3CCOCC3)ccc2[se]1	-47.5% (active)
O=c1c(/C=C/c2c(O)ccc3ccccc23)nnc2sc(-c3cccc([N+](=O)[O-])c3)nn12	54.6%
CC1(C)CCC[C@]23C(=O)O[C@](O)(C(=O)C4=C[C@@](C)(/C=C/CCCc5ccc6ccc7cccc8ccc5c6c78)CC[C@@]42O)[C@@H]13	-68.7% (active)
CCOC(=O)CC1C(CNC(=O)NC)OC(n2cnc3c(NC(=O)Nc4ccccc4)ncnc32)C1O[Si](C)(C)C(C)(C)C (stereo unspecified)	87.5%
COc1ccc(-c2ccc(-c3ccc(C(=N)N)nc3)s2)cc1	84.6%
COc1ccc(Cn2cc3c(c2)-c2oncc2CC3)cc1	85.9%
O=[N+]([O-])c1ccc(Oc2cccc3c(Oc4ccc([N+](=O)[O-])cc4[N+](=O)[O-])cccc23)c([N+](=O)[O-])c1	91.6%
CCCCCN(CCCCC)CC(O)c1c(Cl)ccc2ccccc12 (stereo unspecified)	83.1%
Cn1cc(-c2csc(-c3cn(C)c4ccc(F)cc34)n2)c2cnccc21	-73.1% (active)
CNC1=C([N+](=O)[O-])C(c2ccc(OC)cc2)C(C#N)=C(c2ccc[nH]2)O1 (stereo unspecified)	106%
Cc1cc(C(=O)Nc2cc(Nc3ncccc3-c3ncnc4nc[nH]c34)ccc2F)cc(C(C)(C)C#N)c1	24.5%
COC(=O)CNC(=O)c1ccc(NC(=O)c2[nH]c(C)c(Cl)c2Cl)c(O[C@H]2CCNC2)c1	103%
FC(F)(F)c1cccc(-c2nnn(Cc3cc(-c4cccc(Cl)c4)no3)n2)c1	96.3%
O=C(Nc1ncc(Cc2ccccc2)s1)c1ccc2c(c1)OCCO2	45.1%
CCOC(=O)c1ccc2c(c1)[n+](=O)c(C(C)=O)c(C(F)(F)F)n2[O-]	-37.1% (active)
O=C(Nc1ccccc1C(F)(F)F)C1=NCCCCN1	99%
CCCCCC(C)(O)C(C(=O)O)c1ccccc1 (stereo unspecified)	102%
Nc1ncnc2c1N=C(c1ccc([N+](=O)[O-])cc1)CC(c1ccc3c(c1)OCO3)N2 (stereo unspecified)	116%
COc1cc2c(cc1OC)CC[N+](CCC[N+](C)(C)C)=C2	100%
O=C1Nc2ccccc2/C1=C/c1cccn1CCCCCCn1c2ccccc2c(=O)c2ccccc21	110%
CCCS(=O)(=O)Nc1cccc(Nc2ncnc3cc(NC(=O)CCl)ccc23)c1Cl	10.3%
Cc1ccc(C23CCC(=O)N2CCc2cncn23)cc1 (stereo unspecified)	100%
Cc1ccc(-c2nn(CC(=O)N3CCOCC3)c(N)c2C#N)cc1	107%
